About 7,900 targets were measured; listed, in parts, are those with a hit and a random draw of the rest. About 0.6% of all pairs of compound and target were hits. Values without a mark were called inactive.
Columns and labels:
Experiment in all cases: log2 fold change, soluble protein after heating vs DMSO (PISA); higher = thermal stabilisation; K562 cells, 10 uM, 30 min; active = over 0.2 and 3.5 SD of the protein, either way, in both replicates (recomputed)
[1] = compound: COC1=CC=C(C=C1)CN2C=CC3=C2C=C(C=C3)C(=O)NO
Procedure, shortened: (§1)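 Quantification of soluble protein used TMTpro 16plex LC-MS/MS, with channel sums equalised. Samples were the supernatant after 21,000xg for 90 min of pooled aliquots from K562 cells (2×10^6 cells/mL) treated with 10 μM compound for 30 min, heated for 3 min over 48°C-58°C, and extracted in PBS with 0.5% NP-40 at 4°C. Values, from duplicates, describe thermal stability against control samples on a log2 fold-change scale.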

filanesib = compound: CON(C)C(=O)N1N=C(c2cc(F)ccc2F)S[C@@]1(CCCN)c1ccccc1 [filanesib]
Procedure, shortened: as §1

zotarolimus = compound: CO[C@H]1C[C@@H]2CC[C@@H](C)[C@@](O)(O2)C(=O)C(=O)N2CCCC[C@H]2C(=O)O[C@H]([C@H](C)C[C@@H]2CC[C@H](n3cnnn3)[C@H](OC)C2)CC(=O)[C@H](C)/C=C(\C)[C@@H](O)[C@@H](OC)C(=O)[C@H](C)C[C@H](C)/C=C/C=C/C=C/1C [zotarolimus]
Procedure, shortened: as §1

idasanutlin = compound: COc1cc(C(=O)O)ccc1NC(=O)[C@@H]1N[C@@H](CC(C)(C)C)[C@](C#N)(c2ccc(Cl)cc2F)[C@H]1c1cccc(Cl)c1F [idasanutlin]
Procedure, shortened: as §1

alisertib = compound: COc1cc(Nc2ncc3c(n2)-c2ccc(Cl)cc2C(c2c(F)cccc2OC)=NC3)ccc1C(=O)O [alisertib]
Procedure, shortened: as §1

[2] = compound: COc1cc2nc(-c3cc(F)ccc3O)nc(N[C@@H]3CNC[C@H]3C(C)(C)O)c2cc1OC
Procedure, shortened: as §1

gefitinib = compound: COc1cc2ncnc(Nc3ccc(F)c(Cl)c3)c2cc1OCCCN1CCOCC1 [gefitinib]
Procedure, shortened: as §1

[3] = compound: COc1cccc2cc(-c3nc([C@H]4CC[C@H](C(=O)O)CC4)n4ncnc(N)c34)[nH]c12
Procedure, shortened: as §1

lapatinib = compound: CS(=O)(=O)CCNCc1ccc(-c2ccc3ncnc(Nc4ccc(OCc5cccc(F)c5)c(Cl)c4)c3c2)o1 [lapatinib]
Procedure, shortened: as §1

pictilisib = compound: CS(=O)(=O)N1CCN(Cc2cc3nc(-c4cccc5[nH]ncc45)nc(N4CCOCC4)c3s2)CC1 [pictilisib]
Procedure, shortened: as §1

[4] = compound: CS(=O)(=O)c1ccc(-c2cnc(N)c(C(=O)Nc3ccccc3)n2)cc1
Procedure, shortened: as §1

crizotinib = compound: C[C@@H](Oc1cc(-c2cnn(C3CCNCC3)c2)cnc1N)c1c(Cl)ccc(F)c1Cl [crizotinib]
Procedure, shortened: as §1

[5] = compound: C[C@H](C1=CC=C(C=C1)C(=O)NC2=C3C=CNC3=NC=C2)N
Procedure, shortened: as §1

duvelisib = compound: C[C@H](Nc1ncnc2nc[nH]c12)c1cc2cccc(Cl)c2c(=O)n1-c1ccccc1 [duvelisib]
Procedure, shortened: as §1

gandotinib = compound: Cc1cc(Nc2cc(CN3CCOCC3)c3nc(C)c(Cc4ccc(Cl)cc4F)n3n2)n[nH]1 [gandotinib]
Procedure, shortened: as §1

tozasertib = compound: Cc1cc(Nc2cc(N3CCN(C)CC3)nc(Sc3ccc(NC(=O)C4CC4)cc3)n2)n[nH]1 [tozasertib]
Procedure, shortened: as §1

[6] = compound: Cc1cc(SCc2sc(-c3ccc(C(F)(F)F)cc3)nc2C)ccc1OCC(=O)O
Procedure, shortened: as §1

doramapimod = compound: Cc1ccc(-n2nc(C(C)(C)C)cc2NC(=O)Nc2ccc(OCCN3CCOCC3)c3ccccc23)cc1 [doramapimod]
Procedure, shortened: as §1

ispinesib = compound: Cc1ccc(C(=O)N(CCCN)[C@@H](c2nc3cc(Cl)ccc3c(=O)n2Cc2ccccc2)C(C)C)cc1 [ispinesib]
Procedure, shortened: as §1

[7] = compound: C[C@@H]1COCCN1C2=NC(=NC(=C2)C3(CC3)S(=O)(=O)C)C4=C5C=CNC5=CC=C4
Procedure, shortened: as §1

UniProt Q6NXR4, sequence (Q6NXR4 whole entry, looked up): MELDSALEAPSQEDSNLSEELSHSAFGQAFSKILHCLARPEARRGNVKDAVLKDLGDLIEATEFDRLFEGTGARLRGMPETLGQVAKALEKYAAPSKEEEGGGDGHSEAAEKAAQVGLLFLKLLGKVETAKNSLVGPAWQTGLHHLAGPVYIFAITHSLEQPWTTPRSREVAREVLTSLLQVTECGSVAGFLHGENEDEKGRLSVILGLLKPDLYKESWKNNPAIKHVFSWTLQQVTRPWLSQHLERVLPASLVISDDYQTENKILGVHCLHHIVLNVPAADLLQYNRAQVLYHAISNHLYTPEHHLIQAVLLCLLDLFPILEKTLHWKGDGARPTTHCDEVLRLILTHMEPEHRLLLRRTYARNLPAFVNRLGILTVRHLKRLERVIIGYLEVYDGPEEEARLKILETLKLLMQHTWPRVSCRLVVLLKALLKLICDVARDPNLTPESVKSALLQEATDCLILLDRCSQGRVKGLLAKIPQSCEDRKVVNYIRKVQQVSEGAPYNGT
UniProt Q9BQB6, sequence (Q9BQB6 whole entry, looked up): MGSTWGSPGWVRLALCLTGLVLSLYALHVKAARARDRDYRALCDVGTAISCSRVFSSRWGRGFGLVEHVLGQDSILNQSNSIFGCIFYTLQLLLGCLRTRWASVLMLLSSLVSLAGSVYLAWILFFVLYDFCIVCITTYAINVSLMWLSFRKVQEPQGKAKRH
UniProt Q7Z7E8, sequence (Q7Z7E8 whole entry, looked up): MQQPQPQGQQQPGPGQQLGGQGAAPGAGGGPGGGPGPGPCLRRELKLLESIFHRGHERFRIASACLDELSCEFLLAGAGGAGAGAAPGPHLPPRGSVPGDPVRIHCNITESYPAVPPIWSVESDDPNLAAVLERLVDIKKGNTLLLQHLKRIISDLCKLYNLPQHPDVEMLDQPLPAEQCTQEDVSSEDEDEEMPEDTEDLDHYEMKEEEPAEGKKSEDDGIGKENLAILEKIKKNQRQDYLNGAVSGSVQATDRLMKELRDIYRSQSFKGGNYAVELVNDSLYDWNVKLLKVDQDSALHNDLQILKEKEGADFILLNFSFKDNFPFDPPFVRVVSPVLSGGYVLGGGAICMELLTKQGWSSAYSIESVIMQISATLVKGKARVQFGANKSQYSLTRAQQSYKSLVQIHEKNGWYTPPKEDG
UniProt Q5BJH2, sequence (Q5BJH2 whole entry, looked up): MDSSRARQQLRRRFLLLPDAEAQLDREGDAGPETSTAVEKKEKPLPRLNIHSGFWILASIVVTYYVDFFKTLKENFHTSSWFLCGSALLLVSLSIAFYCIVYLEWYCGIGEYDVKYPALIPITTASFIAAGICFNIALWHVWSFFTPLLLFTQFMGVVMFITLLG
UniProt Q9H4A3, sequence (Q9H4A3 whole entry, looked up): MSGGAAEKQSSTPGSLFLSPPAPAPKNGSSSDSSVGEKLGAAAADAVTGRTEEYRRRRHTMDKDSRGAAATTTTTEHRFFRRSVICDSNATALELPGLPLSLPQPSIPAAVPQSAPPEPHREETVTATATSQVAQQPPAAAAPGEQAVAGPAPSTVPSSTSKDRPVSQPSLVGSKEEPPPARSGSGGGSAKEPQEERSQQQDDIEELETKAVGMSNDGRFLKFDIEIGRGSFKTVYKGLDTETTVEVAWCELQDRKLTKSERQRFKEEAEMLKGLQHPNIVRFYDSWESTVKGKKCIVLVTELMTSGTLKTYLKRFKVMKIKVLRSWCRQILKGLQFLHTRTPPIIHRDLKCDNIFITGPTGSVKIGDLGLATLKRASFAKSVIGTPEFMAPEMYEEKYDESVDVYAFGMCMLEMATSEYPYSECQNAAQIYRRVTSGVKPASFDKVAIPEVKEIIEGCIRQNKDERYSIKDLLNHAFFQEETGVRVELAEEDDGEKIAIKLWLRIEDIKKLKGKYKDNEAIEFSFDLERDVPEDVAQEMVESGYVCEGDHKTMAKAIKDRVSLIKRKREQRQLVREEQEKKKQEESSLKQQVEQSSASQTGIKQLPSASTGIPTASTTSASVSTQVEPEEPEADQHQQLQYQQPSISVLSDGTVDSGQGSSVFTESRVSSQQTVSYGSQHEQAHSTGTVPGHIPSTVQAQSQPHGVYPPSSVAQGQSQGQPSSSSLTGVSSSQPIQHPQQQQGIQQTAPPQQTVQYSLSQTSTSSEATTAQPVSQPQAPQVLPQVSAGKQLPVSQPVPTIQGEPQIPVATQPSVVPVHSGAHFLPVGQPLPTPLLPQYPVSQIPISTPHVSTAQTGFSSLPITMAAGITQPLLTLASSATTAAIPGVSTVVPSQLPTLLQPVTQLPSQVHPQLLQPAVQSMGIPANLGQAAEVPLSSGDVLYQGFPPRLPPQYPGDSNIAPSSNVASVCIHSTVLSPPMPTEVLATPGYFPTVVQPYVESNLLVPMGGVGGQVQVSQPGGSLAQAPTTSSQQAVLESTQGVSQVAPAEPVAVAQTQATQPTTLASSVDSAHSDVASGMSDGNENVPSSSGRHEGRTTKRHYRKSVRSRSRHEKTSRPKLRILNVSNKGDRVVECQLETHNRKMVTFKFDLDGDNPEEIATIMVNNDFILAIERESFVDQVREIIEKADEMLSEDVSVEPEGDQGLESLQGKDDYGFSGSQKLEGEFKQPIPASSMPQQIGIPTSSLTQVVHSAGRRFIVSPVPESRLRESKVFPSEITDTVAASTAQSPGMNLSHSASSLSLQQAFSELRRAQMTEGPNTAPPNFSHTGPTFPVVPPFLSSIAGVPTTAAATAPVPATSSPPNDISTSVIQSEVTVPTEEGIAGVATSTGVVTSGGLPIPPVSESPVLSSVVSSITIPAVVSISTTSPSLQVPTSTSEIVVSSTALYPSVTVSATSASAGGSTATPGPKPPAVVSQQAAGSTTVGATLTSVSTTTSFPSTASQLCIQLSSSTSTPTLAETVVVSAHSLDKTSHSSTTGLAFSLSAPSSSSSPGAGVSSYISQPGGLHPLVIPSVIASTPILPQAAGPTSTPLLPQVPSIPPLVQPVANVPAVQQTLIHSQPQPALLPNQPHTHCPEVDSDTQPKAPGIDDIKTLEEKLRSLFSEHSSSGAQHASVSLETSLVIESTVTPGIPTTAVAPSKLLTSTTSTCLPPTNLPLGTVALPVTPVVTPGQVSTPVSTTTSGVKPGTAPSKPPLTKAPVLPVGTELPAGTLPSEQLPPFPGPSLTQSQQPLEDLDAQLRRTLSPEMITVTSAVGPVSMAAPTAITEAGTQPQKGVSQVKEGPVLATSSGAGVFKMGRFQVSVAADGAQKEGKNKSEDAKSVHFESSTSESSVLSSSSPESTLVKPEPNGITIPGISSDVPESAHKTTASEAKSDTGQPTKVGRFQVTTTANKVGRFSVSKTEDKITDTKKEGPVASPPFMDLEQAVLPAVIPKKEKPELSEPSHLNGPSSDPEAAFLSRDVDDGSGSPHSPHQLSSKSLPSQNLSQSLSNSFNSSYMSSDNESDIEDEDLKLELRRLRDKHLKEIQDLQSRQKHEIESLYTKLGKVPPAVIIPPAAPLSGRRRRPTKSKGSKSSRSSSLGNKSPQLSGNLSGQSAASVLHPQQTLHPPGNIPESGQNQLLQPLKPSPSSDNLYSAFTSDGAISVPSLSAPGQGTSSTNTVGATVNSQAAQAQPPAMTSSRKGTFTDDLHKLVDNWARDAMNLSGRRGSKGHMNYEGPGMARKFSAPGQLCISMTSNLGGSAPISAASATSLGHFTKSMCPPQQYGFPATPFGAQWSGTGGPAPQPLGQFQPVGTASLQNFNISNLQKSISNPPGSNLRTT
UniProt A6NIH7, sequence (A6NIH7 whole entry, looked up): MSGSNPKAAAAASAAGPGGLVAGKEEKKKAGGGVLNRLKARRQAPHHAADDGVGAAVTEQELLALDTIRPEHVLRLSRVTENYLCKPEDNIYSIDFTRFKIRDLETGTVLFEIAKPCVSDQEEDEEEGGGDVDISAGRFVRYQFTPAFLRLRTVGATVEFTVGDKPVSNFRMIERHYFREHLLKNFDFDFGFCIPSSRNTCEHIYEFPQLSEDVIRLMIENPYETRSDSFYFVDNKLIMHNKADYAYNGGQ
UniProt Q96DX7, sequence (Q96DX7 whole entry, looked up): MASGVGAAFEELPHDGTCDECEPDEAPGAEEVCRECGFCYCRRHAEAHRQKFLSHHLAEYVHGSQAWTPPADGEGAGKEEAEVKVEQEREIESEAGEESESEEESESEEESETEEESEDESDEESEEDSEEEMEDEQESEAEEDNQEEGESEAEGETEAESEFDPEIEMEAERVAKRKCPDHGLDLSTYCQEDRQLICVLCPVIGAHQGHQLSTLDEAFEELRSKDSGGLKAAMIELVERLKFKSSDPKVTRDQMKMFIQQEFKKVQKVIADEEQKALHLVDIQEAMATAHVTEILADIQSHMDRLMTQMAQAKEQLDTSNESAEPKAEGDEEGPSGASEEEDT

Target	log2 fold change [1]	log2 fold change (filanesib)	log2 fold change (zotarolimus)	log2 fold change (idasanutlin)	log2 fold change (alisertib)	log2 fold change [2]	log2 fold change (gefitinib)	log2 fold change [3]	log2 fold change (lapatinib)	log2 fold change (pictilisib)	log2 fold change [4]	log2 fold change (crizotinib)	log2 fold change [5]	log2 fold change (duvelisib)	log2 fold change (gandotinib)	log2 fold change (tozasertib)	log2 fold change [6]	log2 fold change (doramapimod)	log2 fold change (ispinesib)	log2 fold change [7]
UNC119B (UniProt A6NIH7)	-0.232	0.059	0.074	-0.034	-0.185	0.069	0.116	-0.002	0.06	0.092	0.026	-0.08	0.039	0.178	0.034	-0.019	-0.064	0.263	0.527 (active)	–
VKORC1 (UniProt Q9BQB6)	0.079	-0.077	0.022	-0.089	0.016	-0.019	-0.05	-0.144	-0.06	-0.021	0.012	0.494 (active)	-0.032	0.153	-0.116	-0.027	0.106	0.033	-0.108	–
TRIM44 (UniProt Q96DX7)	-0.074	0.022	0.005	-0.025	0.008	-0.047	-0.027	-0.033	0.025	0.039	0.013	0.083	-0.059	0.063	0.045	0.022	0.024	-0.004	0.03	–
UBE2Q1 (UniProt Q7Z7E8)	-0.09	-0.042	0.022	0.006	-0.055	0.012	-0.02	-0.044	0.01	0.039	0	-0.061	0.004	0.003	-0.196	0.036	0.07	0.029	-0.001	0.092
UBA6	0.021	-0.01	0.051	-0.016	-0.04	-0.031	0.029	-0.069	0.022	0.004	0.05	0.024	-0.017	-0.007	-0.039	0.05	0.078	-0.038	0.014	0.047
TMEM128 (UniProt Q5BJH2)	-0.065	0.152	-0.181	0.035	–	0.025	0.076	–	-0.068	–	0.001	0.234	0.025	-0.009	–	0.06	0.016	-0.138	0.021	-0.062
TTI2 (UniProt Q6NXR4)	0.012	0.06	-0.008	-0.04	0.028	-0.034	-0.081	-0.025	0.033	–	-0.066	-0.155	0.121	-0.067	–	0.004	0.142	0.013	-0.204	0.028
WNK1 isoform 7 (UniProt Q9H4A3)	-0.034	-0.003	-0.006	-0.026	-0.026	0.082	0	0.032	-0.002	0	0.022	-0.061	0.03	-0.016	-0.032	0.001	-0.018	0.001	-0.044	-0.027

From the supplement of paper PMC10849652
